In all, about 360,000 compounds went through this assay and about 4,200 (1.2%) were called active.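 How the source made its calls: active means mean replicate inhibition at least 60% with every replicate also reaching 60%; inconclusive means only one of the two criteria is met; inactive means mean below 60% and not all replicates reaching 60%.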 Shown is part of a subset that was picked to be rich in actives.
Experiment: inhibitors of PAX8-driven TPO luciferase reporter, primary screen, RMG-I cells, single concentration (AID 652154);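 further: luciferase light reporting Pax8 driven TPO promoter activity; plate controls were median of neutral control wells for no effect and mitoxantrone controls for full effect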
Settings: SteadyGlo, 24 h, at 12.6 µM, stronger effect = higher value

Question: For CC(=O)N1CC[C@@H]2[C@@H](CO)N(C)c3ccc(-c4ccc(C#N)cc4)cc3[C@@H]21, which inhibition is on record?
Answer: -6.97% (inactive)

Question: Which inhibition does the source give for CCCCn1c(O)c(N=NC(=O)Cn2c(C(F)(F)F)nc3ccccc32)c2ccccc21 here?
Answer: 125% (active)

Question: With O=C(CCc1c[nH]c2ccccc12)NCCOc1ccccc1 as the compound, how does the inhibition read?
Answer: -5.95% (inactive)

Question: Which inhibition does the source give for OC[C@H]1[C@H](c2ccc(-c3ccccc3F)cc2)[C@H]2CN(Cc3cncnc3)CCCCN21 here?
Answer: 1.13% (inactive)

Question: With CCCN(C)C[C@H]1OCCCC[C@@H](C)Oc2ccc(NC(=O)CCC(F)(F)F)cc2C(=O)N([C@H](C)CO)C[C@H]1C as the compound, how does the inhibition read?
Answer: 8.93% (inactive)

Question: Which inhibition does the source give for C[C@H](CO)N1C[C@H](C)[C@@H](CN(C)C(=O)Nc2ccnc(N3CCOCC3)c2)OCc2ccccc2-c2ccccc2C1=O here?
Answer: -26.9% (inactive)

Question: Which inhibition does the source give for CCCNC(=O)N1CC2(C1)[C@H](c1ccccc1)[C@@H](CO)N2Cc1cccc(Cl)c1 here?
Answer: 8.51% (inactive)

Question: With COc1ccc(S(=O)(=O)Nc2cccc3c2O[C@@H](CN(C)C(=O)Nc2ccccc2)[C@@H](C)CN([C@H](C)CO)C3=O)cc1 as the compound, how does the inhibition read?
Answer: 11% (inactive)

Question: For C[C@H](CO)N1C[C@H](C)[C@@H](CN(C)Cc2cncnc2)Oc2cc(-c3ccccc3)ccc2S1(=O)=O, which inhibition is on record?
Answer: 1.94% (inactive)

Question: For CO[C@@H]1CN(C)C(=O)c2cc(NS(C)(=O)=O)ccc2OC[C@H](C)N(C(=O)C2CC2)C[C@@H]1C, which inhibition is on record?
Answer: -16.6% (inactive)

Question: Which inhibition does the source give for CCN(CC)CCN(C(=O)c1ccc2c(c1)CCCC2)c1nc2c(OC)cccc2s1 here?
Answer: 14.3% (inactive)

Question: For O=C(c1ccncc1)N1CC(=O)N2[C@H](CO)[C@@H](c3ccc(-c4cccnc4)cc3)[C@H]2C1, which inhibition is on record?
Answer: 7.54% (inactive)

Question: With C[C@H]1CCCCO[C@@H](CN(C)C(=O)Nc2cccc3ccccc23)[C@@H](C)CN([C@@H](C)CO)C(=O)c2cc(NS(=O)(=O)c3ccc(Cl)cc3)ccc2O1 as the compound, how does the inhibition read?
Answer: 71.8% (active)

Question: Which inhibition does the source give for Cc1onc(NC(=O)c2ccc([N+](=O)[O-])o2)c1Br here?
Answer: 12.3% (inactive)

Question: For O=C(N[C@@H]1CC[C@@H](CCNS(=O)(=O)c2ccccc2Cl)O[C@@H]1CO)c1ccccc1, which inhibition is on record?
Answer: -1.25% (inactive)

Question: With Cc1ccc(S(=O)(=O)N(C)C[C@H]2Oc3ccc(NS(=O)(=O)c4ccccc4)cc3CC(=O)N([C@@H](C)CO)C[C@H]2C)cc1 as the compound, how does the inhibition read?
Answer: -2.41% (inactive)

Question: Which inhibition does the source give for C[C@@H]1CN([C@H](C)CO)S(=O)(=O)c2ccc(C#CC3CCCC3)cc2O[C@@H]1CN(C)Cc1cccnc1 here?
Answer: 31.1% (inactive)

Question: For C=CC[C@H](CC(=O)NCCO)C(=O)N[C@@H](COC(=O)[C@@H](CC=C)Cc1ccc(F)cc1)Cc1c[nH]c2ccccc12, which inhibition is on record?
Answer: 8.97% (inactive)

Question: Which inhibition does the source give for COc1ccc(-c2cc(C(F)(F)F)nc(S(C)(=O)=O)n2)cc1OC here?
Answer: 122% (active)

Question: Which inhibition does the source give for O=C(c1cccc(F)c1)N1CCCCN2[C@@H](CO)[C@H](c3ccc(-c4cncnc4)cc3)[C@@H]2C1 here?
Answer: 2.95% (inactive)

Question: With O=C(CN1C(=O)c2ccccc2S1(=O)=O)N1CCc2ccccc21 as the compound, how does the inhibition read?
Answer: 90.5% (active)

Question: For Nc1nc2c(ncn2[C@@H]2O[C@H](C(=O)N[C@H](Cc3ccccc3)C(=O)NCC3CCCCC3)[C@@H](O)[C@H]2O)c(=O)[nH]1, which inhibition is on record?
Answer: -4.88% (inactive)

Question: For O=C(NC1CCC1)[C@@H]1[C@@H](CO)[C@@H]2Cn3c(ccc(/C=C/c4ccccc4)c3=O)[C@@H]2N1Cc1ccncc1, which inhibition is on record?
Answer: 7.46% (inactive)

Question: For CCOC(=O)c1c(C)[nH]c2c1-c1ccccc1C(=O)C2=O, which inhibition is on record?
Answer: 107% (active)

Question: Which inhibition does the source give for COc1ccc2[nH]c3c(C)c4cc[n+](C)cc4c(C)c3c2c1 here?
Answer: 70.3% (active)

Question: With C[C@@H]1CN([C@H](C)CO)C(=O)c2cc(C3=CCCCC3)cnc2O[C@@H]1CN(C)C(=O)c1ccc2c(c1)OCO2 as the compound, how does the inhibition read?
Answer: -9.44% (inactive)

Question: For O=S(=O)(c1ccc(F)cc1)N1CCCCN2[C@H](C1)[C@H](c1ccc(C3=CCCCC3)cc1)[C@@H]2CO, which inhibition is on record?
Answer: 16.3% (inactive)

Question: Which inhibition does the source give for CCCCC(O)(CCCC)C(=O)NN(C(=O)CCl)c1ccccc1 here?
Answer: -1.33% (inactive)

Question: Which inhibition does the source give for COc1ccc(NC(=O)N(C)C[C@H]2Oc3ccc(NC(=O)Cc4cn(C)c5ccccc45)cc3CC(=O)N([C@@H](C)CO)C[C@H]2C)cc1 here?
Answer: 16.5% (inactive)

Question: For CCC(=O)N1C[C@@H](C)[C@@H](OC)CN(C)C(=O)c2ccc(NC(=O)C3CCCCC3)cc2OC[C@@H]1C, which inhibition is on record?
Answer: -13.2% (inactive)

Question: For CC1=C(C(=O)OC2CCCCC2)C(c2cccnc2)n2ncnc2N1 (stereo not given), which inhibition is on record?
Answer: 143% (active)

Question: With Cc1onc(-c2ccccc2)c1C(=O)N=C(N)c1ccc(Cl)cc1 as the compound, how does the inhibition read?
Answer: 8.52% (inactive)

Question: For O=C(Nc1cc(F)ccc1F)N[C@H]1CC[C@@H](CCn2cc(C3CCCC3)nn2)O[C@@H]1CO, which inhibition is on record?
Answer: 5.81% (inactive)

Question: Which inhibition does the source give for CCC(=O)Nc1ccc(Nc2nc(Cl)nc(Nc3ccc(NC(=O)CC)cc3)n2)cc1 here?
Answer: 1.45% (inactive)

Question: Which inhibition does the source give for CC(=O)NC[C@H]1[C@H](c2ccc(C3=CCCCC3)cc2)[C@@H](CO)N1C(=O)NC(C)C here?
Answer: -0.865% (inactive)

Question: For C[C@@H]1CN([C@H](C)CO)C(=O)c2cc(C#Cc3cccnc3)cnc2O[C@@H]1CN(C)Cc1ccc(F)cc1, which inhibition is on record?
Answer: -16.3% (inactive)

Question: With C[C@H]1CCCCO[C@H](CN(C)C(=O)NC2CCCCC2)[C@@H](C)CN([C@@H](C)CO)C(=O)c2cc(NC(=O)Nc3ccc4c(c3)OCO4)ccc2O1 as the compound, how does the inhibition read?
Answer: 66.1% (active)

Question: For C[C@@H]1CN([C@@H](C)CO)C(=O)c2c(c3ccccc3n2C)-c2ccccc2CO[C@@H]1CN(C)S(=O)(=O)c1cccs1, which inhibition is on record?
Answer: 12.1% (inactive)

Question: For CN1CCN(CCCNC(=O)c2ccc(/C=C3\Oc4ccccc4N(Cc4ccc(Cl)cc4)C3=O)cc2)CC1, which inhibition is on record?
Answer: 100% (active)

Question: Which inhibition does the source give for CN1CCCCC(NC(=O)C(C)(C)C)C1=O (stereo not given) here?
Answer: 8.76% (inactive)

Question: For O=C(Nc1c(Cl)c(C2CC2)nn1-c1ccccc1)C(Cl)(Cl)Cl, which inhibition is on record?
Answer: 12.8% (inactive)

Question: Which inhibition does the source give for CC[C@]1(O)CC2CN(CCc3c([nH]c4ccccc34)[C@@](C(=O)OC)(c3cc4c(cc3OC)N(C=O)[C@H]3[C@@](O)(C(=O)OC)[C@H](OC(C)=O)[C@]5(CC)C=CCN6CC[C@]43[C@@H]65)C2)C1 (stereo not given in full) here?
Answer: 82% (active)

Question: For COc1ccc2c3c(n(C)c2c1)[C@@H](CO)N(Cc1ccncc1)CC31CN(C(=O)C2CCC2)C1, which inhibition is on record?
Answer: 7.29% (inactive)

Question: Which inhibition does the source give for COc1ccc(S(=O)(=O)Nc2ccc3c(c2)CC(=O)N([C@H](C)CO)C[C@H](C)[C@H](CN(C)Cc2ccc(C(F)(F)F)cc2)O3)cc1 here?
Answer: 7.06% (inactive)

Question: Which inhibition does the source give for C[C@H](CO)N1C[C@H](C)[C@H](CN(C)C(=O)Nc2ccc3c(c2)OCO3)Oc2ccc(NS(=O)(=O)c3ccc(Cl)cc3)cc2CC1=O here?
Answer: -20.9% (inactive)

Question: With CCCCCCCCC(=O)NCCOc1ccccc1 as the compound, how does the inhibition read?
Answer: 111% (active)

Question: With COc1ccccc1C1C2=C(COC2=O)Nc2cc3c(cc21)OCO3 (stereo not given) as the compound, how does the inhibition read?
Answer: 85.6% (active)

Question: Which inhibition does the source give for CC=Cc1ccc2n(c1=O)C[C@H]1[C@H](CO)[C@@H](C(=O)N3CCCCC3)N(Cc3ccccn3)[C@@H]21 (mixture of isomers) here?
Answer: 0.555% (inactive)

Question: With O=C(Cc1ccccn1)N1[C@@H]2CNc3ccccc3[C@@H]2[C@@H]1CO as the compound, how does the inhibition read?
Answer: -15.2% (inactive)

Question: Which inhibition does the source give for C[C@@H]1CN([C@H](C)CO)C(=O)c2cc(NS(=O)(=O)c3cccs3)ccc2O[C@@H](C)CCCCO[C@@H]1CN(C)S(=O)(=O)c1ccc(Cl)cc1 here?
Answer: 32.3% (inactive)

Question: For C[C@H](CO)N1C[C@H](C)[C@H](CN(C)Cc2cccc(F)c2)Oc2ncc(C#CCN(C)C)cc2C1=O, which inhibition is on record?
Answer: 10.3% (inactive)

Question: Which inhibition does the source give for O=C(C[C@H]1CC[C@H]2[C@@H](COC[C@@H](O)CN2CCC(F)(F)F)O1)NCc1ccc2c(c1)OCO2 here?
Answer: -15.5% (inactive)

Question: Which inhibition does the source give for C[C@H](CO)N1C[C@H](C)[C@@H](CN(C)Cc2ccc(Oc3ccccc3)cc2)Oc2ccc(NS(=O)(=O)c3ccc(F)cc3)cc2CC1=O here?
Answer: 78.6% (active)

Question: With COc1ccc(CNC(=O)COC(=O)C(CCSC)N2C(=O)c3ccccc3C2=O)cc1 (stereo not given) as the compound, how does the inhibition read?
Answer: -2% (inactive)

Question: With CO[C@@H]1CN(C)C(=O)c2cc(NC(=O)C3CC3)ccc2OC[C@H](C)N(CC2CC2)C[C@H]1C as the compound, how does the inhibition read?
Answer: 7.02% (inactive)

Question: Which inhibition does the source give for Cc1ccc(S(=O)(=O)Nc2ccc3c(c2)C(=O)N([C@H](C)CO)C[C@H](C)[C@@H](CN(C)Cc2ccccc2)OCCCC[C@H](C)O3)cc1 here?
Answer: -7.59% (inactive)

Question: Which inhibition does the source give for COc1ccc(-c2csc3ncnc(N4CCN(S(=O)(=O)c5ccccc5C#N)CC4)c23)cc1 here?
Answer: 9.25% (inactive)

Question: With O=C(C[C@H]1CC[C@@H](NC(=O)Nc2ccc(C(F)(F)F)cc2)[C@H](CO)O1)NCc1cc(F)cc(F)c1 as the compound, how does the inhibition read?
Answer: -5.75% (inactive)

Question: With Cc1ccc(Oc2cc(NC(=O)CCCn3nc(C)c([N+](=O)[O-])c3C)cc([N+](=O)[O-])c2)cc1 as the compound, how does the inhibition read?
Answer: 84.6% (active)

Question: Which inhibition does the source give for CCN1/C(=C\c2ccc3ccccc3[n+]2CC)Sc2cc(C)ccc21 here?
Answer: 93.7% (active)

Question: Which inhibition does the source give for CC1CCCCC1NC(=O)COc1ccc(C#N)cc1 (stereo not given) here?
Answer: -9.56% (inactive)

Question: Which inhibition does the source give for O=C(C1CCCCC1)N1CC2(C1)[C@H](c1ccccc1)[C@@H](CO)N2CCC(F)(F)F here?
Answer: -17.1% (inactive)

Question: For O=C(Cc1ccccc1)N1C[C@@H]2[C@H](c3ccccc31)[C@@H](CO)N2C(=O)C1CC1, which inhibition is on record?
Answer: 6.8% (inactive)

Question: Which inhibition does the source give for CC(C)NC(=O)N1C[C@H]2[C@@H](c3ccccc31)[C@H](CO)N2C(=O)c1ccccc1F here?
Answer: -9.19% (inactive)

Question: With O=C(Nc1ccccn1)C1CCN(S(=O)(=O)c2ccccc2)CC1 as the compound, how does the inhibition read?
Answer: -150% (inactive)

Question: Which inhibition does the source give for Cc1ccc(N)cc1CN1CCN(c2ncc(Cc3ccccc3)cn2)CC1 here?
Answer: -0.199% (inactive)

Question: For C[C@@H]1CN([C@@H](C)CO)S(=O)(=O)c2ccc(C#Cc3ccccc3)cc2O[C@@H]1CN(C)C(=O)Nc1ccccc1, which inhibition is on record?
Answer: 3.61% (inactive)

Question: With COc1ccc2c3c(n(C)c2c1)[C@@H](CO)N(Cc1ccncc1)CC31CN(C(=O)C2CCCCC2)C1 as the compound, how does the inhibition read?
Answer: -15.5% (inactive)

Question: Which inhibition does the source give for Cc1cc(C)n2nc(CNS(=O)(=O)c3c(F)c(F)c(F)c(F)c3F)nc2n1 here?
Answer: 85.5% (active)

Question: For O=C(Cc1ccccc1)N1C[C@@H]2[C@H](c3ccccc31)[C@@H](CO)N2C(=O)C1CCOCC1, which inhibition is on record?
Answer: 10.4% (inactive)

Question: For C[C@@H]1CCCCO[C@@H](CN(C)C(=O)NC2CCCCC2)[C@H](C)CN([C@@H](C)CO)C(=O)c2cc(NC(=O)Nc3ccc(F)cc3)ccc2O1, which inhibition is on record?
Answer: 17.7% (inactive)

Question: Which inhibition does the source give for CC(C)c1cc(N=O)cc(C(C)C)c1O here?
Answer: 1.72% (inactive)

Question: Which inhibition does the source give for C=C1C(=O)[C@]23C[C@H]1CCC2[C@@]1(C)C(C[C@@H]3O)[C@](C)(C(=O)O)CC[C@@H]1O (stereo not given in full) here?
Answer: 71.9% (active)

Question: For C[C@H](CO)N1C[C@H](C)[C@H](CN(C)C(=O)CCC(F)(F)F)OCCCC[C@H](C)Oc2ccc(NS(C)(=O)=O)cc2C1=O, which inhibition is on record?
Answer: -0.897% (inactive)

Question: With CN(C)C(=O)c1cccc(-c2cnc3c(NC=O)cc(-c4ccc(F)cc4)cn23)c1 as the compound, how does the inhibition read?
Answer: 33.9% (inactive)

Source: PubChem BioAssay AID652154 (Broad Institute, 2013)
